High-throughput results deposited in PubChem BioAssay by Broad Institute.
The sample as a whole holds a higher share of hits than the screen did.
PD-1 reverse act: activators reversing PD-1 mediated T-cell inhibition; primary human CD4 T cells, PD-L1 beads, CellTiter-Glo 96 h; 29,000 tested, under 10 active; activation, % (no concentration beside the values); AID 2316; call rule not given here;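 further: 0% = median vehicle wells and 100% = positive control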
STK33 kin inh: human STK33 kinase inhibition; AID 2322; 0.44% of 27,000 active; inhibition, % at 12.5 µM; Q9BYT3; ADP-Glo luminescence, MBP substrate; in the data active means inhibition above about 20%; inconclusive means no clear call, values can overlap the other calls
Target sequence (Q9BYT3 whole entry, looked up): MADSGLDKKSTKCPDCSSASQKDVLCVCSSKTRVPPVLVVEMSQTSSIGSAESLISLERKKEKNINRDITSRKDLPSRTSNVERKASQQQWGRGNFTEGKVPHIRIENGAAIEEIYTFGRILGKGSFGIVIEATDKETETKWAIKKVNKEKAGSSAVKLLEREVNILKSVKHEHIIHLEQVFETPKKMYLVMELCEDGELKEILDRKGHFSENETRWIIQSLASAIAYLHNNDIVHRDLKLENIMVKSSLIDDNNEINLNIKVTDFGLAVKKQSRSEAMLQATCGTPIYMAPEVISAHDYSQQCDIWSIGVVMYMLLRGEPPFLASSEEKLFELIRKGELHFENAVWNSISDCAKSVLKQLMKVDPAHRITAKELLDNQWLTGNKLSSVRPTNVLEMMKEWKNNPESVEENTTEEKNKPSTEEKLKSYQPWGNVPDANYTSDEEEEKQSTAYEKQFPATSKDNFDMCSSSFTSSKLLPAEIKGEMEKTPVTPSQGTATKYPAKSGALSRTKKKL
NOMO-1 viab: STK33 inhibitor candidate reducing NOMO-1 cell viability | NOMO-1 AML viability, CellTiter-Glo luminescence, 72 h | inhibition, % (test concentration not listed) | 7.5% of 37,000 active; in the data active means inhibition above about 80%; inconclusive means no clear call, values can overlap the other calls
Active calls of the source: *; ? = inconclusive; nt = no result given; ! = a repeat was not active.

SMILES	PD-1 reverse act	STK33 kin inh	NOMO-1 viab
C[C@@H]1CN([C@H](C)CO)C(=O)Cc2cc(NC(=O)Nc3ccc4c(c3)OCO4)ccc2O[C@H]1CN(C)S(=O)(=O)c1cccs1	nt	3	11
C[C@@H]1CN([C@H](C)CO)C(=O)Cc2cc(NC(=O)Nc3ccc(C(F)(F)F)cc3)ccc2O[C@H]1CN(C)Cc1ccccc1	-4	-3	65
CC(C)(C)C1CCc2c(sc3nc(-c4cccs4)oc(=O)c23)C1 (stereo not given)	-1	nt	108*
O=S(=O)(c1ccc(-c2ccccn2)s1)N1CCCCC1	0	nt	15
Cc1nc([N+](=O)[O-])c(Sc2nc3ccccc3[nH]2)n1Cc1ccccc1	-14	3	101*
Cc1ccc2cc3c(nc2c1)N(c1ccc(C(=O)NCc2ccco2)cc1)CC3	-1	nt	116*
COC(=O)C(NC(=O)c1ccc([N+](=O)[O-])o1)C(C)C (stereo not given)	nt	-3	113*
C[C@@H]1CN([C@H](C)CO)C(=O)Cc2cc(NS(=O)(=O)c3ccc(Cl)cc3)ccc2O[C@H]1CN(C)Cc1ccc(Oc2ccccc2)cc1	-2	nt	112*
COc1cccc2cc(C(=O)C3C(=O)C(=O)N(CCc4ccccc4)C3c3cccnc3)oc12 (stereo not given)	2	0	-8
C[C@H](CO)N1C[C@H](C)[C@H](CN(C)Cc2ccc(Oc3ccccc3)cc2)Oc2ccc(NC(=O)Nc3ccc(C(F)(F)F)cc3)cc2CC1=O	-4	-4	119*
O=C(O)CCN1C(=O)C2C3c4ccccc4C(c4ccccc43)C2C1=O (stereo not given)	-1	nt	32
CC1(C)c2ccccc2N(CCC(N)=O)C12C=Cc1c(ccc3ccccc13)O2 (stereo not given)	0	nt	88*
CC(C)CC(C(=O)c1ccccc1)c1ccccc1 (stereo not given)	0	nt	49
C[C@H](CO)N1C[C@H](C)[C@@H](CN(C)Cc2ccc(-c3ccccc3)cc2)Oc2c(NC(=O)Nc3ccc(C(F)(F)F)cc3)cccc2C1=O	nt	nt	53
CN(CC(=O)Nc1cc(C(F)(F)F)ccc1Cl)S(=O)(=O)c1ccc2ccccc2c1	1	0	-17
O=C(O)CCc1ccc(-c2cccs2)n1-c1cccc(C(F)(F)F)c1	nt	-3	0
O=C(Cn1cnc2sc(-c3ccccc3)cc2c1=O)NCc1ccco1	nt	5	116*
CN1C(N)=NC(=O)/C1=C/c1cccnc1	0	nt	34
Cc1ccc(S(=O)(=O)Nc2cccc3c2O[C@H](CN(C)Cc2ccc(Cl)c(Cl)c2)[C@H](C)CN([C@H](C)CO)C3=O)cc1	-3	nt	41
O=P1(N2CCN(c3ccc(Cl)cc3)CC2)COc2ccccc2OC1	0	nt	13
C[C@@H]1CN([C@@H](C)CO)C(=O)c2cc(NC(=O)NC3CCCCC3)ccc2O[C@@H]1CN(C)Cc1ccc(-c2ccccc2)cc1	-6	1	117*
COc1ccc(NC(=O)COc2c(Cl)c(C)c(Cl)c(C)c2Cl)cc1[N+](=O)[O-]	nt	2	-8
NS(=O)(=O)c1ccc(CCNC(=O)c2cc(-c3cccnc3)nc3ccc(Cl)cc23)cc1	nt	5	18
C[C@@H]1CN([C@@H](C)CO)C(=O)c2cc(NC(=O)C3CCCCC3)ccc2O[C@@H]1CN(C)Cc1ccc(Oc2ccccc2)cc1	0	nt	115*
NC(=O)N/N=C/c1ccc([N+](=O)[O-])o1	nt	-6	50
SMILES	PD-1 reverse act	STK33 kin inh	NOMO-1 viab
CC(C)(C)C1CCc2c(sc(NC(=O)CSc3n[nH]c(-c4ccncc4)n3)c2C#N)C1 (stereo not given)	nt	-6	-3
Cc1ccc(C(C)C)c(OCC(=O)Nc2sc3c(c2C(N)=O)CCC(C)C3)c1 (stereo not given)	nt	-2	63
N#CC(=S)Nc1ccc(F)cc1	-1	nt	49
COc1ccc(NC(=O)Nc2cccc3c2O[C@@H](CN(C)Cc2ccc(C(=O)O)cc2)[C@H](C)CN([C@@H](C)CO)C3=O)cc1	2	nt	23
O=C(CCSc1nc2ccccc2o1)N1CCOCC1	nt	3	-11
C[C@@H]1CN([C@@H](C)CO)C(=O)c2cccc(NC(=O)Nc3ccc(F)cc3)c2O[C@@H]1CN(C)Cc1ccc2c(c1)OCO2	-1	nt	23
C[C@H](CO)N1C[C@H](C)[C@H](CN(C)Cc2ccc(Oc3ccccc3)cc2)Oc2ccc(NC(=O)Cc3cn(C)c4ccccc34)cc2CC1=O	-1	5	69
Cc1c(Br)c([N+](=O)[O-])nn1CC(=O)Nc1ccc(F)cc1	-1	1	-12
C=CCN1C(=O)C(O)(CC(=O)c2ccc(OC)c([N+](=O)[O-])c2)c2ccccc21 (stereo not given)	-10	2	119*
C[C@@H]1CN([C@H](C)CO)C(=O)Cc2cc(NC(=O)CCC(F)(F)F)ccc2O[C@H]1CN(C)Cc1ccc(C(=O)Nc2ccccc2N)cc1	-2	nt	44
Cc1ccc(C)c(NS(=O)(=O)c2ccccc2)c1	0	nt	23
C[C@@H]1CN([C@H](C)CO)C(=O)Cc2cc(NC(=O)NC3CCCCC3)ccc2O[C@@H]1CN(C)Cc1ccncc1	-1	nt	10
CS(=O)(=O)N(CC(=O)Nc1ccc(Cl)c(C(F)(F)F)c1)c1cccc(C(F)(F)F)c1	-6	-9	?
C[C@H]1CN([C@@H](C)CO)C(=O)c2cc(NS(=O)(=O)c3ccccc3)ccc2O[C@@H]1CN(C)Cc1ccc(-c2ccccc2)cc1	-2	2	87*
CC12CC3(C)CC(C)(C1)CC(C(=O)O)(C2)C3	0	nt	27
C[C@@H]1CN([C@@H](C)CO)C(=O)c2cccc(NC(=O)CCCCCC(=O)Nc3ccccc3N)c2O[C@H]1CN(C)CC1CC1	0	nt	128*
CC1CCC(C(C)C)C(NC(=O)c2cccc3ccccc23)C1 (stereo not given)	1	nt	82*
O=C1c2cccc3cccc(c23)C(=O)N1CCCSc1n[nH]c(-c2ccc(Cl)cc2)n1	nt	3	nt
CCCCC1CCC(C(=O)Oc2ccc(OCC)cc2)CC1 (stereo not given)	-1	nt	3
O=C(CS(=O)c1ccccc1[N+](=O)[O-])Oc1ccc(Cl)cc1Cl (stereo not given)	-4	3	69
COc1ccc(S(=O)(=O)N(CCO)c2ccccc2CN(C)C/C=C/c2ccc(Cl)cc2)cc1	-12	4	83*
